Our source for the growth values is PubChem BioAssay (NCI).

About 83,000 compounds went through this panel and 20% of them were active in at least one assay; those are over-represented in the sample as a whole.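 Single-concentration screen, 48 h exposure, 96-well plates. Endpoint: percent growth. Below 10 = active.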 Unmarked numbers belong to inactive results. Activity calls are given as the source filed them.

Test systems include NCI-H23 lung; NCI-H226 lung; NCI-H322M lung; HOP-62 NSCLC; NCI-H460 lung; HOP-92 NSCLC; NCI-H522 lung; A549/ATCC NSCLC; 786-0 renal; COLO 205 colon.
Common to all, as to test: NCI-60 one-dose screen, 48 h (100 = growth as untreated, 0 = no growth, -100 = all killed)
Settings in all cases: 10 µM unless noted

Regarding `Cc1ccccc1OC(=O)c1cccc(Cl)c1`, the growth in the test on NCI-H23 lung is 108%; with NCI-H226 lung, 108%; in the test with NCI-H322M lung it was 114%; with HOP-62 NSCLC, 145%; in the test with NCI-H460 lung, 109%; with HOP-92 NSCLC it was 101%. For the same compound, the growth in the test with NCI-H522 lung is 95.5%; in the test with A549/ATCC NSCLC it was 102%; in the test with 786-0 renal, 112%; in the test with COLO 205 colon, 129%.
Regarding `COc1ccc2c3ccnc(C(F)(F)F)c3n(CCCCN)c2c1`, the growth with NCI-H23 lung was 54.6%; with NCI-H226 lung, 52.4%; with NCI-H322M lung, 65.3%; with HOP-62 NSCLC it was 40.1%; in the test on NCI-H460 lung, 47.1%; in the test on HOP-92 NSCLC, -22.3% (active). Also, the growth in the test with NCI-H522 lung was 11.4%; with A549/ATCC NSCLC it was 77%; in the test with 786-0 renal, 54.5%; in the test with COLO 205 colon, 10.7%.
Take `COc1ncc(-c2ccc3nccc(C#CCCCCC(=O)NO)c3c2)cc1NS(=O)(=O)c1ccc(F)cc1F`: the growth was 29.6% with NCI-H23 lung; 9.85% (active) in the test on NCI-H226 lung; 7.5% (active) in the test with NCI-H322M lung; 4.48% (active) in the test with HOP-62 NSCLC; 6.53% (active) with NCI-H460 lung; -27.7% (active) in the test on HOP-92 NSCLC. Moreover, the growth in the test with NCI-H522 lung is -21.7% (active); with A549/ATCC NSCLC, -12.7% (active); with 786-0 renal, -14.5% (active); in the test on COLO 205 colon, -44.5% (active).
In the case of `OC(c1ccc(Cl)cc1)(c1ccc(Cl)cc1)C(O)(c1ccc(Cl)cc1)c1ccc(Cl)cc1`, the growth in the test with NCI-H23 lung is 53.1%; in the test with NCI-H226 lung, 54.6%; with NCI-H322M lung it was 46.4%; in the test on HOP-62 NSCLC, 65.1%; in the test on NCI-H460 lung, 26.6%; in the test with HOP-92 NSCLC it was 24.7%. Also, the growth was 41.6% in the test on NCI-H522 lung, 44.9% in the test with A549/ATCC NSCLC, 31.9% in the test on 786-0 renal and 45% with COLO 205 colon.
`Clc1ccc(N2CCN(CCCN3CCN(c4cccc(Cl)c4)CC3)CC2)cc1`: the growth is 50.8% in the test on NCI-H23 lung; 90.5% with NCI-H226 lung; 78.3% in the test on NCI-H322M lung; 67.7% with HOP-62 NSCLC; 49.5% with NCI-H460 lung; 42.7% in the test with HOP-92 NSCLC. Further, the growth with NCI-H522 lung was 59.5%; in the test on A549/ATCC NSCLC it was 58.3%; in the test with 786-0 renal it was 62.4%; in the test on COLO 205 colon, 42.3%.
Turning to `COC(=O)c1cc(O)c2c(c1C(=O)OC)C[C@H]1[C@@H]3CC=C4C[C@@H](O)CC[C@]4(C)[C@H]3CC[C@]21C`, the growth was 46% with NCI-H23 lung; 70.6% with NCI-H226 lung; 66% in the test on NCI-H322M lung; 20.4% with HOP-62 NSCLC; 64.6% in the test on NCI-H460 lung; 18.6% in the test with HOP-92 NSCLC. Also, the growth with NCI-H522 lung is 50%; in the test with A549/ATCC NSCLC it was 38.5%; with 786-0 renal it was -56.1% (active); with COLO 205 colon it was 83.1%.
For `C=C(C)[C@@H]1CC[C@]2(C(=O)NCCCCCCN(CCCN)CCCN)CC[C@]3(C)[C@H](CC[C@@H]4[C@@]5(C)CC[C@H](OCCCN)C(C)(C)[C@@H]5CC[C@]43C)[C@@H]12`, the growth was 77.4% [100 µM] in the test with NCI-H23 lung; 111% [100 µM] in the test with NCI-H226 lung; 80.7% [100 µM] with NCI-H322M lung; 93.2% [100 µM] with HOP-62 NSCLC; -16.2% [100 µM] (active) in the test on NCI-H460 lung; 76.1% [100 µM] in the test on HOP-92 NSCLC. Moreover, the growth in the test on NCI-H522 lung is 88.8% [100 µM]; with A549/ATCC NSCLC, 46.2% [100 µM]; in the test with 786-0 renal, 61.9% [100 µM]; in the test with COLO 205 colon, 18.9% [100 µM].
As for `Nc1cc(Cl)cc2cccnc12`, the growth in the test with NCI-H23 lung is 88.6%; in the test with NCI-H226 lung, 81.4%; in the test on NCI-H322M lung, 116%; in the test with HOP-62 NSCLC, 95.5%; in the test with NCI-H460 lung, 112%; in the test on HOP-92 NSCLC it was 102%. Besides, the growth in the test on NCI-H522 lung is 96.7%; with A549/ATCC NSCLC, 111%; with 786-0 renal, 109%; in the test on COLO 205 colon, 124%.
On to `CC[C@]1(O)CC2CN(CCc3c([nH]c4ccccc34)[C@@](C(=O)OC)(c3cc4c(cc3OC)N(C=O)[C@H]3[C@@](O)(C(=O)OC)[C@H](OC(C)=O)[C@]5(CC)C=CCN6CC[C@]43[C@@H]65)C2)C1` (stereo not given in full), for which the growth with NCI-H23 lung is 21.5%; in the test on NCI-H226 lung, 2.28% (active); in the test on NCI-H322M lung it was 59.8%; with HOP-62 NSCLC, 16.9%; with NCI-H460 lung it was 3.19% (active); in the test with HOP-92 NSCLC, 25.4%. Further, the growth in the test with NCI-H522 lung was -21.5% (active); in the test on A549/ATCC NSCLC it was 16.7%; in the test with 786-0 renal, 16.8%; in the test with COLO 205 colon, -61.1% (active).
On to `O=S(=O)(c1ccc(N/N=C\c2ccccc2Cl)cc1)c1ccc(N/N=C/c2ccccc2Cl)cc1`, for which the growth was 86.8% in the test with NCI-H23 lung; 74.9% in the test on NCI-H226 lung; 94.2% in the test on NCI-H322M lung; 88% with HOP-62 NSCLC; 71.2% in the test with NCI-H460 lung; 31.2% in the test with HOP-92 NSCLC. Also, the growth with NCI-H522 lung is 84.8%; in the test on A549/ATCC NSCLC, 85.2%; in the test on 786-0 renal it was 98.4%; in the test on COLO 205 colon, 97.1%.
As to `CC1=CCc2ccccc21`, the growth was 97.6% in the test on NCI-H23 lung; 95.3% with NCI-H226 lung; 91.3% in the test with NCI-H322M lung; 101% with HOP-62 NSCLC; 99.8% with NCI-H460 lung; 82% with HOP-92 NSCLC. The growth in the test on NCI-H522 lung was 90.5%; in the test on A549/ATCC NSCLC it was 97.1%; with 786-0 renal, 103%; with COLO 205 colon it was 105%.
With `Cc1cccc(C[C@H](NC(=O)Nc2ccc(Cl)cc2F)C(=O)N[C@@H]2C(=O)N3C[C@H](O)C[C@H]3C(=O)N3CCCC[C@H]3C(=O)N[C@@H](C)C(=O)N3C[C@H](C)C[C@H]3C(=O)O[C@H]2C)c1`, the growth was 25.7% in the test on NCI-H23 lung; 20.9% in the test on NCI-H226 lung; 34% in the test on NCI-H322M lung; 24% in the test with HOP-62 NSCLC; 2.42% (active) in the test with NCI-H460 lung; -7.02% (active) in the test on HOP-92 NSCLC. In addition, the growth in the test on NCI-H522 lung was 14.7%; with A549/ATCC NSCLC it was 17.9%; in the test with 786-0 renal, 11%; in the test on COLO 205 colon it was -30.9% (active).
